± gives the standard deviation. The full ranking holds about 6,200 sequences; the median of “pre-steady-state target cleavage rate” is about 0.29, and the highest 2% start at about 2. The list comes from a sample in which the highest values are over-represented; it also holds similar and randomly drawn sequences.
Each sequence was assayed on MIWI (PIWIL1) piRISC loaded with piRNA #1 (30 nt) (assay: pre-steady-state target cleavage rate (min^-1); MIWI and MILI are mouse PIWI proteins and EfPiwi is from a freshwater sponge; tags in brackets are library labels; higher = faster piRNA-guided slicing of the target). Settings: guide: piRNA #1 5'p-UGAGGUAGUAGGUUGUAUAGUAUCCAGAGG; auxiliary factor: 500 nM mouse GTSF1.
Description: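 Cleave-'n-Seq: a library of target RNAs (target site embedded in constant flanks, ACAGCATTCCGCGTTAGTGATATCCG... 5' flank; DNA-blocked outside the site) at 0.1 nM was incubated with 1 nM active mouse MILI or MIWI piRISC (synthetic 5'-monophosphorylated piRNA guide) with or without 500 nM mouse GTSF1 at 33 °C for 1 min to 16 h. Uncleaved targets were sequenced and normalised to non-target controls, and the pooled three trials were fitted to a burst-and-steady-state model to give the pre-steady-state cleavage rate (min^-1; k3 is constrained to at most 1e-4). Sequence is the target site only; target names encode pairing extent (gX:gY) and contiguous / 1-mismatch / 2-mismatch / bulge geometry. Fits with R² ≤ 0 are excluded.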

Sequence | pre-steady-state target cleavage rate
GGACUUGAUACUAUACAACCUACUACCUCA | 1.73 ± 0.12
GGUCUGCGAUACUAUACAACCUACUACCUCA | 1.79 ± 0.071
GGUCUGGAAUACUAUACAACCUACUACCUCA | 1.83 ± 0.11
GGAGUGGAUUCUAAACAACCUACUACCUCA | 0.994 ± 0.069
CCUCUCCAUACUAUACAACCUACUACCUCA | 2.04 ± 0.12
GGACUCGAUUCUAUACAACCUACUACCUCA | 1.61 ± 0.14
GGAGAGGAUACUAUACAACCUACCUACCUCA | 1.05 ± 0.059
CCUGUGGAUACUAUACAACCUACAACCUCA | 0.383 ± 0.043
CCUCUGGAUACUAUACAUGGUACUACCUCA | 0.0547 ± 0.0094
GGUAUGGAUACUAUACAACCUACUACCUCA | 1.88 ± 0.11
GGUCUGCAUACUUUACAACCUACUACCUCA | 1.48 ± 0.12
GGAGACCUAUCUAUACAACCUUCUACCACA | 0.136 ± 0.015
GGUCUGGAUACUAUACAACCUACUACCUCU [g2:g28:cont:t1U] | 1.59 ± 0.11
GGAGUGGUUACUAUACAACGUACUACCUCA | 0.386 ± 0.027
CCUCUGGAUACUAUAGAACCUACUACCACA | 0.372 ± 0.042
GCUCUGGAUACUAUACUAACCUACUACCUCA | 0.00667 ± 0.0041
GGUCUGGCAUACUAUACAACCUACUACCUCA | 1.86 ± 0.12
GGAGUUGAUACUAUACAACCUACUACCUCA | 1.97 ± 0.13
GCUCUGGAUAGAUUACAACCUACUACCUCA | 0.735 ± 0.048
GCUGUGGUUACUAUACAACCUACUACCUCA | 2 ± 0.13
GGCCUGGAUACUAUACAACCUACUACCUCA | 1.74 ± 0.098
GGAGUGAGAUACUAUACAACCUACUACCUCA | 1.77 ± 0.094
GGUCUGGCUACUAUACAACCUACUACCUCA | 1.99 ± 0.11
GGUCUGGAUAAUAUACAACCUACUACCUCA | 1.88 ± 0.12
CCUCAGGAUACAAUACAACCUACUACCUCA | 2.01 ± 0.12

Sequence | pre-steady-state target cleavage rate
GGAGACCUAUCUAUACAACCUACUUCCUGA | 0.0338 ± 0.01
CCUCAGGAUACUAUACAUCCUACUACCUCA | 2.03 ± 0.12
GGUCAGGAUACUAAACAACCUACUACCUCA | 1.74 ± 0.096
CCUCUGGUUACUUUACAACCUACUACCUCA | 2.24 ± 0.16
GGAGAGGAUACUAUAGCAACCUACUACCUCA | 0.61 ± 0.07
CGUCUGGAUACUAUACAACCUACUACCUGA | 0.517 ± 0.044
CCUCUGGAUACUAUACAACCUAACUACCUCA | 0.0333 ± 0.0068
CCUCUCGAUACUAAACAACCUACUACCUCA | 2.13 ± 0.14
CCUACUGGAUACUAUACAACCUACUACCUCA | 2.04 ± 0.11
GCUCUAGAUACUAUACAACCUACUACCUCA | 2.09 ± 0.12
CCUCUGGAUACUAUACAACCUAUUACCUCA | 2.07 ± 0.13
CCUCUGGAUACUAUAGAACCUACAACCUCA | 0.0249 ± 0.007
GGAGACCUAUGAUAUGUUGCUCACUACCUCA | 0.00246 ± 0.0017
GGACUGGAUACUAUACAACCUAGAACCUCA | 0.0154 ± 0.004
GCUCUAGGAUACUAUACAACCUACUACCUCA | 1.85 ± 0.095
GGAGUGCAUACUAUACUACCUACUACCUCA | 1.13 ± 0.092
GGACUGGAUACUAUACAACUUACUACCUCA | 0.518 ± 0.023
GCUCUGGAUACUAUACAACCAUCUACCUCA | 0.0463 ± 0.011
CCUCGUGGAUACUAUACAACCUACUACCUCA | 2.17 ± 0.16
GGAGUGGAUACUAUACAAGCUACUUCCUCA | 0.374 ± 0.031
GGACUGGAUACUAUACUACCUACAACCUCA | 0.39 ± 0.057
CCUCUCGAUACUAUACAACCUUCUACCUCA | 0.676 ± 0.035
GGACAGGAUACUAUUCAACCUACUACCUCA | 1.69 ± 0.11
GGAGACCUUACUAUACAACCUACUUCCUCA | 0.399 ± 0.035
GCUCUGCAUUCUAUACAACCUACUACCUCA | 1.65 ± 0.11

Sequence | pre-steady-state target cleavage rate
GGAGAGGAUACUUUAGAACCUACUACCUCA | 0.919 ± 0.051
GGUGUGGUUACUAUACAACCUACUACCUCA | 1.54 ± 0.097
GGUCUGGAUACUAUAGAACCUACUACCACA | 0.0228 ± 0.0058
GGUCUCGAUACUAUACAACCUACUACCUCA | 1.83 ± 0.12
GGACUGGAUACUAUACAAGGUACUACCUCA | 0.331 ± 0.036
CCUCUGGAUACUAUACAACCUACUACCUCA [g2:g30:cont:t1A] | 1.96 ± 0.12
GGAGUGCAUACUAUACAACCUACUACGUCA | 0.629 ± 0.053
GCUCUGCAUACAAUACAACCUACUACCUCA | 1.82 ± 0.13
GCUCUGGAUACUUACAACCUACUACCUCA | 1.18 ± 0.1
GCUCUGUGAUACUAUACAACCUACUACCUCA | 1.81 ± 0.11
GGACUGGAUACUAUACAACCUACCUACCUCA | 1.06 ± 0.094
GGAGUGCAUAGUAUACAACCUACUACCUCA | 0.659 ± 0.04
CCCUCUGGAUACUAUACAACCUACUACCUCA | 2.25 ± 0.12
GGAGACGAUACUAUACUAGCUACUACCUCA | 0.579 ± 0.048
CCUGACGAUACUAUACAACCUACUACCUCA | 2.06 ± 0.12
GCUCUGGAUACUAUGCAACCUACUACCUCA | 1.84 ± 0.1
GGAGACCUUACUAUACAACCUACUACCUGA | 0.777 ± 0.077
CCUCUGGAUACUAUACAACCUACUACCUUCA | 1.88 ± 0.12
GCUCUGGAUACUAUACAACCUACUACCUCU [g2:g29:cont:t1U] | 2.16 ± 0.13
GGAGACCUAACUAUACAACAUACUACCUCA | 0.303 ± 0.036
GGUCUGGAUACAUACAACCUACUACCUCA | 1.44 ± 0.11
CCUCUGGAUACUAUACAACCUCCUACCUCA | 1.32 ± 0.068
GGAGAGGAUACGUAUACAACCUACUACCUCA | 0.484 ± 0.047

Source: the supplement of paper PMC10338343
